Test results: paper PMC4336329 (PLoS ONE, 2015)
About 14,000 (4.5%) of roughly 310,000 compounds showed an effect of 50% or more. Effects have a minus sign here. The sample holds strong results, similar compounds and a random draw of the others, so the mix is not that of the screen.

Target: human ether-à-go-go-related gene (hERG) potassium channel (human, UniProt Q12809)
Assay: primary screen, population patch clamp on CHO cells stably expressing hERG; higher = less effect of the substance
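Note: peak tail current of the secondary pulse compared with the same well before compound.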

Sequence of human ether-à-go-go-related gene (hERG) potassium channel (Q12809 whole entry, looked up): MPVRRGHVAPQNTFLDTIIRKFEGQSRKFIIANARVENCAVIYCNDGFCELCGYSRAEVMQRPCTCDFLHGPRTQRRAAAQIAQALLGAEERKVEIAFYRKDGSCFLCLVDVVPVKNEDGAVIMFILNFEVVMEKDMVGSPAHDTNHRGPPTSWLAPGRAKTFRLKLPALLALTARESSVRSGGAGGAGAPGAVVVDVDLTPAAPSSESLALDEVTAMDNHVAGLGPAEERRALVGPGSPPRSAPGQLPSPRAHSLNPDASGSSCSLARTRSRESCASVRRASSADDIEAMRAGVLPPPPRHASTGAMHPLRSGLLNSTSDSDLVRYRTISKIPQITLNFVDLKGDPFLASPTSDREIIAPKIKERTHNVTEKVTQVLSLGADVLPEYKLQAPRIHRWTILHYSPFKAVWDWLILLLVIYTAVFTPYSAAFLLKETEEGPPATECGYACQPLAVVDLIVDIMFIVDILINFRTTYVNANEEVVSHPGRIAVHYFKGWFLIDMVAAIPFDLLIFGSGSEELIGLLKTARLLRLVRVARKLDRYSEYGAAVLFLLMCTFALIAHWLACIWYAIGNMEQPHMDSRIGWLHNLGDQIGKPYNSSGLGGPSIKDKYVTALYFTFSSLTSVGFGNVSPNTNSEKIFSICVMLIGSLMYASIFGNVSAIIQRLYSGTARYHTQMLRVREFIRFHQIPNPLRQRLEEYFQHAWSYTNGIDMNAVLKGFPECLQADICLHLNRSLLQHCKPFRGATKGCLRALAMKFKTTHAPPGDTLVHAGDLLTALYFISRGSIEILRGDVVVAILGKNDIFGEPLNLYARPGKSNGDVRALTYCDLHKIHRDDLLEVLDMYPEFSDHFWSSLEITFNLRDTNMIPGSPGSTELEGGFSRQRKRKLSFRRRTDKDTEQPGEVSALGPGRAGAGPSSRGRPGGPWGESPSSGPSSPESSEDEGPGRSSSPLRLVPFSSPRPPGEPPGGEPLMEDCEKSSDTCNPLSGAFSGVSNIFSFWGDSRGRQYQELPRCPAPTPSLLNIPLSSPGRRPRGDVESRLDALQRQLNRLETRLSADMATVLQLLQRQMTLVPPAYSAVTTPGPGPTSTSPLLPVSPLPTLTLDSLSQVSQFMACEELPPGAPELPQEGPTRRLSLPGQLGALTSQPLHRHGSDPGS

Row | Structure (SMILES) | hERG current change (%, negative = inhibition) at 10uM
1 | COc1ccc(S(=O)(=O)NCCSCc2ccccc2C)cc1Br | -1.29%
2 | Cc1cc(=O)oc2cc(NC(=O)c3ccccc3OC(F)F)ccc12 | 26.9%
3 | CCN(CC)c1ccc(/C=C(/C#N)C(=O)NC(C)C)o1 | -1.68%
4 | CCn1c(SCC(=O)Nc2ccc(C)cc2)nnc1-c1cnccn1 | -31.8%
5 | Fc1ccc(C2=CCN(C(c3cccs3)c3nnnn3CCc3ccccc3)CC2)cc1 (stereo not shown) | -0.341%
6 | O=C1CC(NNc2nc3ccccc3s2)C(=O)N1c1ccccc1 (stereo not shown) | -1.89%
7 | Cc1cc(C)cc(OCC(=O)OCC(=O)c2c(N)n(C)c(=O)n(C)c2=O)c1 | -5.06%
8 | O=C(Nc1ccccc1)N1CCC(n2c(=O)[nH]c3ccccc32)CC1 | -8.18%
9 | CCc1cccc(NC(=O)C2CCCN2S(=O)(=O)c2cccc3cccnc23)c1 (stereo not shown) | -10.4%
10 | COc1ccc(N2CC(C(=O)OCC(=O)Nc3ccccc3C)CC2=O)cc1 (stereo not shown) | 15.6%
11 | CCOc1ccccc1CN1CCN(C2CCN(c3ccccc3F)CC2)CC1CCO (stereo not shown) | -71.6%
12 | Cc1cc(=O)oc2cc(OCC(=O)OCC(=O)N(CCC#N)c3ccccc3)ccc12 | 6.04%
13 | Clc1ccc(-c2nc(NCCN3CCOCC3)c3ccccc3n2)cc1 | -15.6%
14 | COCCCNC(=O)c1ccc2c(c1)nc(C)n2-c1cccc(C)c1 | 6.05%
15 | COc1cc(OC)cc(C(=O)NCCCN2CCN(CCCNC(=O)c3cc(OC)cc(OC)c3)CC2)c1 | -48.8%
16 | O=C(CNC(=O)c1ccc2c(c1)OCCO2)N/N=C/c1ccc(Cl)cc1 | 14.1%
17 | CCOc1cc(C2NC(=O)NC(C)=C2C(C)=O)cc(Cl)c1OCC(=O)O (stereo not shown) | 5.35%
18 | O=C(Nc1c2c(nc3ccccc13)CCCC2)c1cccc([N+](=O)[O-])c1 | -5.85%
19 | CCN(CC)CCn1c2c(c(SCC(=O)Nc3nccs3)nc1=O)CCCC2 | -59.5%
20 | CC(NC(=O)CCCn1cc([N+](=O)[O-])cn1)c1ccccc1 (stereo not shown) | -3.6%
21 | Cc1ccc(C(=O)C(C)OC(=O)Cc2c[nH]c3ccccc23)cc1 (stereo not shown) | 1.64%
22 | O=C(CN1CCN(Cc2ccccc2)CC1)N/N=C/c1ccco1 | -5.43%
23 | CCn1ccnc1CNCc1ccc(OCC(O)CN(C)Cc2ccccc2)cc1 (stereo not shown) | -11.7%
24 | COc1ccc(-c2noc(CN(C(=O)c3cccs3)C(C)C)n2)cc1 | -28.6%
25 | Cc1ccc(-n2ncc3c2CC(C)(C)CC3NC(=O)c2ccccn2)cc1 (stereo not shown) | -73.7%

Row | Structure (SMILES) | hERG current change (%, negative = inhibition) at 10uM
26 | O=C1NCCc2c1[nH]c1ccccc21 | -77%
27 | COCCNC(=O)CN(c1cccc(OC)c1)S(=O)(=O)c1ccc(C)cc1 | -12.2%
28 | NC(=O)c1cc2cc(Br)ccc2oc1=NCc1ccccc1 | 10.4%
29 | CCc1ccccc1OCCCCN1CCCCC1.O=C(O)C(=O)O | -30%
30 | CN(C)CCNC(=O)c1sc2nc(-c3ccccc3)cc(C(F)(F)F)c2c1N | -57.8%
31 | Cc1ccc(S(=O)(=O)N(CC(=O)N2CCCC2)C2CCCCC2)cc1 | -37.7%
32 | COC(=O)c1ccc(CSc2nc3c(cnn3-c3ccc(F)cc3)c(=O)[nH]2)o1 | 13.1%
33 | Cc1c(NC(=S)N/N=C/C=C/c2ccccc2)c(=O)n(-c2ccccc2)n1C | 11.2%
34 | CCc1ccc(OCC(=O)N2CCN(Cc3ccc4c(c3)OCO4)CC2)cc1 | -15.9%
35 | COC(=O)c1cc(S(=O)(=O)NC2CCCCC2)cn1C | 10.5%
36 | CC(=O)c1ccc(-n2cc(-c3ccc(C(C)(C)C)cc3)[n+]3c2SCCC3)cc1.[Br-] | -30.1%
37 | CN1CCN(C(=O)/C=C/c2ccccc2)CC1 | 4.5%
38 | N#CCC(=O)NNc1c([N+](=O)[O-])cc(C(F)(F)F)cc1[N+](=O)[O-] | 28.8%
39 | COc1ccc(-n2cnc3cc(C(=O)N4CCOCC4)ccc32)cc1 | -15.6%
40 | CCOC(=O)C1CCN(C(=S)Nc2cc(OC)c(OC)cc2C(=O)OC)CC1 | -10.9%
41 | Cn1c(=O)n(C)c2cc([N+](=O)[O-])c(N3CCN(C(=O)c4ccccc4Cl)CC3)cc21 | -34.4%
42 | Cc1ccc(S(=O)(=O)Nc2c(C)nc3nc(C)[nH]n3c2=O)c(C)c1 | 10.3%
43 | Cc1nnc(-c2cccc(C(F)(F)F)c2)nc1N1CCOCC1 | -74.1%
44 | COc1ccc(C(=O)c2coc3ccc(O)c(CN4CCCCC4)c23)cc1 | -76.9%
45 | CN(C)CCCN(C(=O)c1ccco1)c1nc(-c2ccc(Cl)cc2)cs1.Cl | -72.5%
46 | COc1ccc(S(=O)(=O)NCC(c2cccnc2)N2CCN(c3ccccc3)CC2)cc1C (stereo not shown) | -79.2%
47 | O=C(CCc1nnc(-c2ccsc2)o1)NCc1ccccc1OC(F)(F)F | 3.76%
48 | COCCNC(=O)c1ccc2c(Cl)c3c(nc2c1)CCC3 | -30.2%
49 | Cc1ccc(NC(=O)CN(C)CC(=O)Nc2sc3c(c2C(N)=O)CCC3)cc1 | -55.5%
50 | Cc1ccc(OCc2cc(C(=O)N(C)CC3CCOCC3)no2)cc1C | -13.1%

Row | Structure (SMILES) | hERG current change (%, negative = inhibition) at 10uM
51 | Fc1cccc(Cl)c1CSc1ccc(-c2ccco2)nn1 | 1.19%
52 | O=C(CCn1cnnn1)Nc1cccc(F)c1 | 21.3%
53 | CCC(C)NC(=O)C1CCN(S(=O)(=O)N2CCOCC2)CC1 (stereo not shown) | 22.8%
54 | O=S(=O)(c1ccc(N2CCOCC2)cc1)N1CCOCC1 | -5.96%
55 | O=c1cc(CN2CCN(C/C=C/c3ccccc3)CC2)c2cc(O)c(-c3ccccc3)cc2o1 | 11.6%
56 | O=C(CN1CCOCC1)N/N=C/c1ccc(-c2cccc(Cl)c2Cl)o1 | -73.4%
57 | COc1cc(OC)c(CN2CCc3c([nH]c4ccccc34)C2)cc1Br | -54.9%
58 | O=C(NCCO)/C(=C\c1ccc2c(c1)OCO2)NC(=O)c1ccc(Br)cc1 | -51.9%
59 | CC(=O)N1CC(C)Sc2ccc(S(=O)(=O)NCCc3cccc(C)c3)cc21 (stereo not shown) | 0.141%
60 | COc1ccc(C2c3c(ncn(Cc4ccco4)c3=N)Oc3ccc4ccccc4c32)cc1 (stereo not shown) | -7.04%
61 | O=C(COC(=O)c1cccc(S(=O)(=O)NCc2ccccc2)c1)NCC1CCCO1 (stereo not shown) | 3.36%
62 | COc1ccc(-c2cc(=O)oc3c(C)c(OCC(=O)Nc4cccnc4)ccc23)cc1 | -11.6%
63 | C=CCn1c(O)c(C(C)=NCCCN(C)C)c(=O)[nH]c1=O | 5.49%
64 | O=C1OCCN1CCNCc1cn(-c2ccc(F)cc2)nc1-c1ccccc1Cl | -45.2%
65 | Cn1c(SCC(=O)Nc2ccccc2)nnc1C(F)(F)F | 32.6%
66 | O=C(c1cccc(Cl)c1)C1CCCN(Cc2ccon2)C1 (stereo not shown) | -26.3%
67 | O=C(/C=C/c1cccs1)NCc1ccccc1 | -2.08%
68 | CCCOC(=O)CCCCCCCCC(O)CN1CCCCC1.Cl (stereo not shown) | -30%
69 | Cc1sc2ncnc(N/N=C/c3ccccc3O)c2c1C | -1.58%
70 | CCOc1ccc(C(CC(=O)O)NC(=O)C23CC4CC(CC(C4)C2)C3)cc1OC (stereo not shown) | 30.2%
71 | CCOc1ccc(NC(=O)CN2CCN(C(=O)C3CCCO3)CC2)cc1 (stereo not shown) | -32.6%
72 | COCCSc1nnc(NC(=O)c2cc(C(=O)OC)cc([N+](=O)[O-])c2)s1 | 11.4%
73 | O=C(CCN1CCN(C/C=C/c2ccccc2)CC1)Nc1ccccc1F.O=C(O)C(=O)O | -75.1%
74 | CSCCC(C)N1CCC(Oc2ccc(C(=O)N3CCCC3)cc2)CC1 (stereo not shown) | -31.3%
75 | CCc1ccc(NC(=O)C2CCCN2S(=O)(=O)c2ccc3c(c2)C(C)(C)C(=O)N3C)cc1 (stereo not shown) | -51%

Row | Structure (SMILES) | hERG current change (%, negative = inhibition) at 10uM
76 | CC(C)(C)n1nnnc1C(c1ccc(Cl)cc1)N1CCSCC1 (stereo not shown) | -0.553%
77 | CNCc1ccc(OCc2ccccc2)c(OC)c1 | 0.71%
78 | CN(C)S(=O)(=O)c1ccc(C(=O)NCC2(N3CCOCC3)CCCCC2)cc1 | -9.69%
79 | O=C(CCNC(=O)c1ccco1)Nc1ccccc1OC(F)F | 10.4%
80 | O=C(NCc1ccccn1)c1cccc(S(=O)(=O)Nc2ccccc2Cl)c1 | -2.4%
81 | O=C(c1cccs1)N1CCN(c2ccc([N+](=O)[O-])cc2F)CC1 | -56.8%
82 | Cc1ccc(Cl)c(OCC(=O)NCc2ccco2)c1 | 1.03%
83 | Cc1cc(N2CCN(c3ccccc3Cl)CC2)n2cc(-c3ccccc3)nc2n1 | -53.9%
84 | CCOC(=O)/C(C#N)=C/c1cccc([N+](=O)[O-])c1 | 25%
85 | CN(C)C(=O)N1CCC(C(=O)NCc2ccc3c(c2)OCO3)CC1 | 5.54%
86 | Cc1cc(C)n(-c2nc(NCCCN(C)C)c3c4c(sc3n2)CCCC4)n1 | -65.2%
87 | Cc1ccc(C2(O)CN(c3ccccc3)C3=[N+]2CCS3)cc1.[Br-] (stereo not shown) | -32.6%
88 | Cc1nc2c(C)cccn2c(=O)c1NC(=O)COc1ccccc1 | -12.1%
89 | Clc1ccccc1Cn1nnc2c(Nc3ccccc3)ncnc21 | -0.775%
90 | CC(O)CNc1nc2sc3c(c2c(=O)n1CCc1ccccc1)CCCCC3 (stereo not shown) | 13.1%
91 | O=C(COc1ccccc1Cl)Nc1ccc(CN2CCCCC2)cc1 | -33.7%
92 | O=C(CN1CCCCC1)Nc1cccc(-n2cnnn2)c1 | 0.45%
93 | COC(=O)C(c1ccccc1)N1CCCCCC1.Cl (stereo not shown) | 10.8%
94 | C=CCNC(=O)C1CCN(c2nc(C)cc(-c3ccccc3)n2)CC1 | -51.3%
95 | CCN1CCN(C(c2ccccc2)c2nnnn2Cc2ccc(OC)cc2)CC1.Cl (stereo not shown) | 10.7%
96 | CN1CCN(C(=O)/C=C\c2ccc(Cl)cc2)CC1 | -41%
97 | C=CCn1c(SCC(=O)N(C)C2CCS(=O)(=O)C2)nnc1-c1ccccc1 (stereo not shown) | 16.8%
